Experimental data taken from PubChem BioAssay (EPA / NIEHS).
Records with an inconclusive call do not appear. Calls of active or inactive are those of the source. Rule for the calls: active = hit-call score of the fitted dose curve at least 0.9, where 1 is the maximum; inconclusive = response in the unintended direction; inactive = score below 0.9.

Experiments:
[1] = biological target: Androgen Receptor/SRC-1 Co-activator, AR (gene 367) (UniProt P10275); experiment: OT_AR_ARSRC1_0480: Odyssey Thera (OT) 8-hour HEK293T Protein-Complementation Assay for Androgen Receptor/SRC-1 Co-activator (AID 2283354);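 note: hits raise the complementation signal above DMSO so AC50 marks enhancers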
Summary of the method: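 Split-Venus PCA, stable HEK293T, AR/SRC-1 fusions; 8 h exposure. Readout: 488nm N/C fluorescence ratio, ≥400 cells/image; fitted upward vs DMSO baseline.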

[2] = biological target: Estrogen receptor (Homo sapiens) + Estrogen receptor beta (Homo sapiens) (UniProt P03372+Q92731); experiment: OT_ER_ERaERb_1440: Odyssey Thera (OT) 24-hour HEK293T Protein-Complementation Assay for Estrogen Receptor-alpha/-beta Homodimer (AID 2283356);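 note: heteromer of ER alpha and ER beta binding domains; hits raise reporter fluorescence and both agonists and antagonists give an increase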
Summary of the method: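 Stable HEK293T PCA line, ERα LBD 310-547 + ERβ LBD 263-489 fused to reporter fragments; 24 h treatment; fluorescence read by laser scanning cytometry; positive fitting direction relative to DMSO.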

[3] = biological target: Estrogen receptor beta (Homo sapiens) (UniProt Q92731); experiment: OT_ER_ERbERb_0480: Odyssey Thera (OT) 8-hour HEK293T Protein-Complementation Assay for Estrogen Receptor-beta/-beta Homodimer (AID 2283357);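 note: active means signal gain over DMSO baseline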
Summary of the method: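 Homodimerization of ER-beta LBD measured by protein-fragment complementation in HEK293T; 8 h dosing; fixed, Draq5 counterstain; fluorescence intensity gain over DMSO baseline, positive fitting direction; laser scanning cytometry.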

[4] = biological target: Retinoic acid receptor alpha (Homo sapiens) (UniProt P10276); experiment: NVS_NR_hRAR_Antagonist: NovaScreen (NVS) Nuclear Receptor Binding Assay for human Retinoic Acid Alpha Receptor Antagonism (RAR) (AID 2283358)
Summary of the method: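 Read-out: time-resolved FRET binding signal, 2 h post-dose, cell-free extracted protein. Antagonism scored as signal loss versus DMSO negative control. Primary single-concentration screen at 25 uM in duplicate; concentration series for actives.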

[5] = biological target: human Peroxisome Proliferator-activated Receptor alpha (PPARa), PPARA (gene 5465) (UniProt Q07869); experiment: NVS_NR_hPPARa: NovaScreen (NVS) Nuclear Receptor Binding Assay for human Peroxisome Proliferator-activated Receptor alpha (PPARa) (AID 2283359);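 note: activity means loss of TR-FRET signal versus DMSO baseline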
Summary of the method: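 TR-FRET signal measured at 1 h post-dosing; loss-of-signal versus DMSO negative control taken as activity. Extracted gene-protein, cell-free format. Initial single-point duplicates at 25 uM, then concentration-response retests.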

[6] = biological target: Glucocorticoid receptor (Homo sapiens) (UniProt P04150); experiment: NVS_NR_hGR: NovaScreen (NVS) Nuclear Receptor Binding Assay for human Glucocorticoid Receptor (GR) (AID 2283363)
Summary of the method: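 Filter scintillation readout of tritiated/iodinated radioligand displaced by test chemical; cell-free extracted protein; 16 h. DMSO = negative control/baseline. Duplicate single-point 25 uM screen, then concentration-response on actives.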

[7] = biological target: rat Mineralocorticoid Receptor (MR), Nr3c2 (gene 25672) (UniProt P22199); experiment: NVS_NR_rMR: NovaScreen (NVS) Nuclear Receptor Binding Assay for rat Mineralocorticoid Receptor (MR) (AID 2283355)
Summary of the method: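 Radioligand displacement, scintillation readout; tissue source adrenalectomized rat brain supernatant. Read 24 h post-dose. Screened in duplicate at 25 uM, DMSO negative control, controls on every plate; actives re-run in concentration series.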

PGR (gene 5241) = PGR (gene 5241) (UniProt P06401); experiment: NVS_NR_hPR: NovaScreen (NVS) Nuclear Receptor Binding Assay for human Progestron Receptor (PR) (AID 2283360);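 note: active means loss of bound radioligand signal versus DMSO baseline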
Procedure: NVS_NR_hPR is a biochemical, single-readout assay that uses extracted gene-proteins from T47D in a cell-free assay. Measurements were taken 18 hours after chemical dosing in a 96-well plate.NVS_NR_hPR is one of one assay component(s) measured or calculated from the NVS_NR_hPR assay. It is designed to make measurements of radioligand binding, a form of binding reporter, as detected with scintillation counting signals by Lysate-based radiodetection technology.Data from the assay component NVS_NR_hPR was analyzed into 1 assay endpoint. This assay endpoint, NVS_NR_hPR, was analyzed in the positive analysis fitting direction relative to DMSO as the negative control and baseline of activity. Using a type of binding reporter, loss-of-signal activity can be used to understand changes in the binding as they relate to the gene PGR. Furthermore, this assay endpoint can be referred to as a primary readout, because the performed assay has only produced 1 assay endpoint. To generalize the intended target to other relatable targets, this assay endpoint is annotated to the nuclear receptor intended target family, where the subfamily is steroidal.
Binding assays used specific radioligands (tritiated, iodinated) with non-radioactive competitive displacement ligands in agonist or antagonist protocols (as indicated) and various reference compounds and inhibitors to titrate specific binding to receptors and transporters. Most enzyme assays (CYPs, kinases, phosphatases, proteases, HDACs) used recombinant protein and specific substrates (fluorescence mostly, some colorimetric and radioactive) and inhibitors, followed by a biochemical separation of substrate and product. All assays for the biochemical HTS were initially run in duplicate at a single concentration (10 uM for CYP450 assays and 25 uM for all others). […] Each assay was run with positive and negative controls, and concurrent controls on every plate. The follow-up (secondary) screen tested active chemical-pairs in concentration series, as well as a few additional assays not tested in the primary screen, some selected negative inactives, and several cases re-run in the concentration series for confirmatory purposes.

[8] = biological target: Retinoic acid receptor alpha (Homo sapiens) (UniProt P10276); experiment: NVS_NR_hRARa_Agonist: NovaScreen (NVS) Nuclear Receptor Binding Assay for human Retinoic Acid Alpha Receptor Agonism (RAR) (AID 2283361)
Summary of the method: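 TR-FRET signal, 2 h post-dosing; cell-free extracted protein; DMSO = baseline, positive fitting direction; 25 uM single-point duplicate, then concentration series for actives.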

[9] = biological target: human Thyroid Receptor Alpha (TRa), THRA (gene 7067) (UniProt P10827); experiment: NVS_NR_hTRa_Antagonist: NovaScreen (NVS) Nuclear Receptor Binding Assay for human Thyroid Receptor Alpha Antagonism (TRa) (AID 2283362)
Summary of the method: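 Extracted protein, cell-free; 1 h incubation after dosing; AlphaLISA chemiluminescence binding readout. DMSO = baseline/neg ctrl; signal loss = activity. Primary: duplicate, 25 uM; secondary: conc. series on actives.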

Sequence of PGR (gene 5241) (P06401 whole entry, looked up): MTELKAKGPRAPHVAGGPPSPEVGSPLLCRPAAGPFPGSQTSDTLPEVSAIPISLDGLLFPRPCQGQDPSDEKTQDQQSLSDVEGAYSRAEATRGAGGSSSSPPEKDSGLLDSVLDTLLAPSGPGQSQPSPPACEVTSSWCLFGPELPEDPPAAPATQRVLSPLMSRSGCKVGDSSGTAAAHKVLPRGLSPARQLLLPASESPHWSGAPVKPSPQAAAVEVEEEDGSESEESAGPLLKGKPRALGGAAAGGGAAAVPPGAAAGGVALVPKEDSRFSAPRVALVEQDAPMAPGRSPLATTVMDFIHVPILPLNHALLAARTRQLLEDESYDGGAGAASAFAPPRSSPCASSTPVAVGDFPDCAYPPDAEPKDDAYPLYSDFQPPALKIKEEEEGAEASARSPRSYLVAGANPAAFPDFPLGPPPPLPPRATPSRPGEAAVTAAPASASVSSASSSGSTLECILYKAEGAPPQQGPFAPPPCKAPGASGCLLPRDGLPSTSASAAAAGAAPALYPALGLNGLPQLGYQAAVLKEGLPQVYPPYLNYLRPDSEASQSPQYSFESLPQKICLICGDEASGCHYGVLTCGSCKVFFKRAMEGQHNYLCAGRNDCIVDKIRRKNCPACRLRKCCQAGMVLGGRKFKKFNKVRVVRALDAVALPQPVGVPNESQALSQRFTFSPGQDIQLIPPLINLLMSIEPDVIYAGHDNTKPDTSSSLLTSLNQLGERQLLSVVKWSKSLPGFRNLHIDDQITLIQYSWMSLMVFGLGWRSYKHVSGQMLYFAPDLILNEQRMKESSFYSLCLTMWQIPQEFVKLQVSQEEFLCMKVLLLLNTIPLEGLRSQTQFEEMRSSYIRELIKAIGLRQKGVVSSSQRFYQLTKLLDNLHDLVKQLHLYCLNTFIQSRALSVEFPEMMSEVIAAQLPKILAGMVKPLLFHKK
Sequence of Glucocorticoid receptor (Homo sapiens) (P04150 whole entry, looked up): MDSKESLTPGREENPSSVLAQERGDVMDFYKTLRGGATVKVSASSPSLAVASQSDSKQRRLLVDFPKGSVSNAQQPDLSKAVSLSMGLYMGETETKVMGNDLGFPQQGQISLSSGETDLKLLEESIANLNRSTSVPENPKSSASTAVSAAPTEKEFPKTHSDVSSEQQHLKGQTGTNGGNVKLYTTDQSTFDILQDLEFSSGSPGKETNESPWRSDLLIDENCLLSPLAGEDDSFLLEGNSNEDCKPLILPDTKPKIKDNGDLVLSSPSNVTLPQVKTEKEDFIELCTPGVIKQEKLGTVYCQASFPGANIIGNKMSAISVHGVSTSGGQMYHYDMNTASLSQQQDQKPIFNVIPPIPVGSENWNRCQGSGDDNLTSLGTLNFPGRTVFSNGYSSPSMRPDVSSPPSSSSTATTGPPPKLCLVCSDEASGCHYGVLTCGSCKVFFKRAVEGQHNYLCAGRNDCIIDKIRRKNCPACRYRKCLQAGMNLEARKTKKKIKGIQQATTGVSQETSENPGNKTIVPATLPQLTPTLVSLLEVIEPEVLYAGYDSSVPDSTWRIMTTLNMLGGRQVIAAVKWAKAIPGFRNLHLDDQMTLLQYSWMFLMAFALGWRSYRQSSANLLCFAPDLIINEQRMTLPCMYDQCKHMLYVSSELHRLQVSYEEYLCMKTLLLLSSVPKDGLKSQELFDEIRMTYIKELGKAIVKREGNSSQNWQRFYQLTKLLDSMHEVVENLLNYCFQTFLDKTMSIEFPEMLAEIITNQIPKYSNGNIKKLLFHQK
Sequence of rat Mineralocorticoid Receptor (MR), Nr3c2 (gene 25672) (P22199 whole entry, looked up): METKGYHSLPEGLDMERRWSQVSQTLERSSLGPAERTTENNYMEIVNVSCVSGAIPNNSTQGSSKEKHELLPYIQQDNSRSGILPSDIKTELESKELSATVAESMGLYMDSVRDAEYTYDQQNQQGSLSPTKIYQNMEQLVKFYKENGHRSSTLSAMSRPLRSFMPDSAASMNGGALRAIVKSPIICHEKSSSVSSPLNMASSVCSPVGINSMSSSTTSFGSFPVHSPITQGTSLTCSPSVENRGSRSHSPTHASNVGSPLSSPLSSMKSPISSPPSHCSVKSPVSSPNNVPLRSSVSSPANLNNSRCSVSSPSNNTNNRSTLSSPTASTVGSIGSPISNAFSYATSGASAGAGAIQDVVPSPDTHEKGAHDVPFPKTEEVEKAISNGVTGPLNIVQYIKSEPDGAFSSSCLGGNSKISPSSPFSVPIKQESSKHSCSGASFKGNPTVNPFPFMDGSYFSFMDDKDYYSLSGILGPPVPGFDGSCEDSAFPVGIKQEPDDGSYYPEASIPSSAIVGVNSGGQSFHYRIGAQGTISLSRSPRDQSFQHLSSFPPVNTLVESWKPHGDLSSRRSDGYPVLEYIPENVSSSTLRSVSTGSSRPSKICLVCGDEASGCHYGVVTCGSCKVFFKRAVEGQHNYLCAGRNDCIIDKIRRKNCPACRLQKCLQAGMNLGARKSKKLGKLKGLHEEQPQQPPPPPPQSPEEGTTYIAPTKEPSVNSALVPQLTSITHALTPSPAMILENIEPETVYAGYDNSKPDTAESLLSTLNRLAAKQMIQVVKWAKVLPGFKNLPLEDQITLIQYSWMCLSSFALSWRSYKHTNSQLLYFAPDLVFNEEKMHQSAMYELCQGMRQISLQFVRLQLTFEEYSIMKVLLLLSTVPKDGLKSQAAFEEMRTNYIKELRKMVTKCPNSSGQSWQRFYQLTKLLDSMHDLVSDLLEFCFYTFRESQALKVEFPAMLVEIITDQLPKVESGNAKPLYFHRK
Sequence of Estrogen receptor beta (Homo sapiens) (Q92731 whole entry, looked up, the tested form may be a part): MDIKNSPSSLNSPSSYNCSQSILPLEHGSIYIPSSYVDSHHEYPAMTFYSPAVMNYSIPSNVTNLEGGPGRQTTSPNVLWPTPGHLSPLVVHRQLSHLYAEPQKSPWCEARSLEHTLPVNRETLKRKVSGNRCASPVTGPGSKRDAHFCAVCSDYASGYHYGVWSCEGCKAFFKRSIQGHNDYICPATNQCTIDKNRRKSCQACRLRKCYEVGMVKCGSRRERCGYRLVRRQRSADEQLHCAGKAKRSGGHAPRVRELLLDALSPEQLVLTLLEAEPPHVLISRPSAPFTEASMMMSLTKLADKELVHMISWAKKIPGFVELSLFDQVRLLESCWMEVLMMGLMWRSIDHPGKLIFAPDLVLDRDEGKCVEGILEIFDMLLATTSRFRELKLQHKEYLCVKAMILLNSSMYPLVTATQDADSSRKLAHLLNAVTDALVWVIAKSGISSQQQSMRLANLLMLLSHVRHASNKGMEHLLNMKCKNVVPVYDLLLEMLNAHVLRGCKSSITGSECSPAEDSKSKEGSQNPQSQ
Sequence of Retinoic acid receptor alpha (Homo sapiens) (P10276 whole entry, looked up): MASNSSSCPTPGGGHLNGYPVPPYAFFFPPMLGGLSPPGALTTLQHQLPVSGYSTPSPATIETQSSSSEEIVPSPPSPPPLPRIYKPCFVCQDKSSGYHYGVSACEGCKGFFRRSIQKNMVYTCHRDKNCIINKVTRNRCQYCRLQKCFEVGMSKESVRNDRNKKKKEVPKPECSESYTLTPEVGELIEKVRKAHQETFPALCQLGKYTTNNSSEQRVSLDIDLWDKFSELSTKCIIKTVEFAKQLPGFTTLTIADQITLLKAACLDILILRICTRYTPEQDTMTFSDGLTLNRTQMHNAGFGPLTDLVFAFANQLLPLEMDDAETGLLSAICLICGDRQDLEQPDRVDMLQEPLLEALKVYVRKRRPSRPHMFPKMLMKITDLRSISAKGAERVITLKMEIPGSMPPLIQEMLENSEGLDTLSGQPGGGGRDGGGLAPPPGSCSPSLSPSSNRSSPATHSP
Sequence of Estrogen receptor (Homo sapiens) + Estrogen receptor beta (Homo sapiens) (P03372 whole entry, looked up, the tested form may be a part): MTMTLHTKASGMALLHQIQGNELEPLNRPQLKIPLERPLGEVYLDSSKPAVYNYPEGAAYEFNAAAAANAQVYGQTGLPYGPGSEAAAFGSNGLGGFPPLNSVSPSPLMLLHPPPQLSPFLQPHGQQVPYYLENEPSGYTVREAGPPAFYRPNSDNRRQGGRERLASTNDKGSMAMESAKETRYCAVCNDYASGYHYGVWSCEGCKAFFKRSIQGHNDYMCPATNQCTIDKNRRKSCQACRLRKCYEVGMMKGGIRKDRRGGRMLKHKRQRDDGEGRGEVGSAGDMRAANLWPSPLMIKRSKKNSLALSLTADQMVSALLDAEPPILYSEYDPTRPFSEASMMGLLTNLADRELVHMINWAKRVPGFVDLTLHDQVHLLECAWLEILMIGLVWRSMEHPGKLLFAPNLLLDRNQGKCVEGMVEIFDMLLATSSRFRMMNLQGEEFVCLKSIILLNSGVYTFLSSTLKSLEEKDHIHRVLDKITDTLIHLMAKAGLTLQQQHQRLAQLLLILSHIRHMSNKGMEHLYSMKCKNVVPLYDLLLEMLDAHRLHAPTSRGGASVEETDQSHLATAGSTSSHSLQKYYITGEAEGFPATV
Sequence of Estrogen receptor (Homo sapiens) + Estrogen receptor beta (Homo sapiens) (Q92731 whole entry, looked up, the tested form may be a part): as the sequence (Q92731 whole entry, looked up, the tested form may be a part) above
Sequence of human Peroxisome Proliferator-activated Receptor alpha (PPARa), PPARA (gene 5465) (Q07869 whole entry, looked up): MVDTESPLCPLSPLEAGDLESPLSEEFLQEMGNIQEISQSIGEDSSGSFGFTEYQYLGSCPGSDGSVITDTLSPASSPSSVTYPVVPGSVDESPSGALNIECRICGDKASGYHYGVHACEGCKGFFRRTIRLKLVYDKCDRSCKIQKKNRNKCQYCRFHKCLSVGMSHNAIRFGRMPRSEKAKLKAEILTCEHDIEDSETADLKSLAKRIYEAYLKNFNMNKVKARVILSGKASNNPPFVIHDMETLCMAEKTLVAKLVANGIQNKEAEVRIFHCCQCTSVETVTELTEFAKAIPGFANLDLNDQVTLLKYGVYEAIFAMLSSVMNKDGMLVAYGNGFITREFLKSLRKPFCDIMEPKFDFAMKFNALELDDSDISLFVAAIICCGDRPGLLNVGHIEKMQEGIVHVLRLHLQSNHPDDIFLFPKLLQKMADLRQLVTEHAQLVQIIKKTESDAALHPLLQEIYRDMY

## Oc1ccc(Cl)cc1Cc1cc(Cl)ccc1O
[1]
  AC50: 55.5 µM (active)
[2]
  AC50: 11.9 µM (active)
[3]
  AC50: 11.9 µM (active)
[4]
  outcome: inactive
[5]
  AC50: 14 µM (active)
[6]
  AC50: 2.65 µM (active)

## O=C(C(Cl)Cl)N1CCOC12CCCCC2
[2]
  outcome: inactive
[3]
  outcome: inactive

## CCCc1ccc(OC)cc1
[1]
  outcome: inactive
[2]
  outcome: inactive
[3]
  outcome: inactive

## O=C1C(N(CO)C(=O)NCO)N(CO)C(=O)N1CO (stereo unspecified)
[2]
  outcome: inactive
[3]
  outcome: inactive

## CC1=NN(c2cc(S(=O)(=O)O)ccc2Cl)C(=O)C1N=Nc1ccccc1 (stereo unspecified)
[2]
  outcome: inactive
[3]
  outcome: inactive

## CC(C)(C)c1ccc(-c2ccc(C(C)(C)C)cc2)cc1
[1]
  outcome: inactive
[2]
  outcome: inactive
[3]
  outcome: inactive

## CC(C)=CCC[C@H](C)CCO
[1]
  outcome: inactive
[2]
  outcome: inactive
[3]
  outcome: inactive

## CCOC(=O)CC
[2]
  outcome: inactive
[3]
  outcome: inactive

## C#CC1(O)CC[C@H]2[C@@H]3CCC4=CCCC[C@@H]4[C@H]3CC[C@@]21C (stereo partly specified)
[7]
  outcome: inactive
PGR (gene 5241)
  AC50: 39.6 µM (active)
[6]
  AC50: 5.07 µM (active)

## CC(CC=O)CCCC(C)(C)O (stereo unspecified)
[1]
  outcome: inactive

## NC(=O)N=NC(N)=O
[2]
  outcome: inactive
[3]
  outcome: inactive

## CC(=O)OC(C)C
[2]
  outcome: inactive
[3]
  outcome: inactive

## c1c[nH]cn1
[2]
  outcome: inactive

## OC1CCCC1
[2]
  outcome: inactive

## CC1=CC[C@H]2C[C@@H]1C2(C)C
[2]
  outcome: inactive
[3]
  outcome: inactive

## CO[Si](OC)(OC)c1ccccc1
[2]
  outcome: inactive

## CCCCCCCOC(=O)CCC
[7]
  outcome: inactive
[2]
  outcome: inactive
[3]
  outcome: inactive

## O=c1cc(-c2ccccc2)oc2ccccc12
[1]
  outcome: inactive
[2]
  AC50: 57.3 µM (active)
[3]
  outcome: inactive

## C=C1C2CCC(C2)C1(C)C (stereo unspecified)
[2]
  outcome: inactive

## CC(C)c1ccc2c(C(C)C)cc(C(C)C)c(S(=O)(=O)O)c2c1
[1]
  outcome: inactive
[4]
  AC50: 12.9 µM (active)
[5]
  AC50: 7.37 µM (active)
[6]
  AC50: 10.9 µM (active)

## CC(C)(C)c1ccc(OC(=O)c2ccccc2O)cc1
[2]
  AC50: 55.2 µM (active)
[3]
  outcome: inactive

## CC(C)c1ccc2cc(C(C)C)ccc2c1
[1]
  outcome: inactive
[2]
  outcome: inactive
[3]
  outcome: inactive

## Cc1cc(C)c(C(=O)O)c(C)c1
[2]
  outcome: inactive
[3]
  outcome: inactive

## CCCCC/C=C\CCC=O
[1]
  outcome: inactive

## CC(=O)[C@H]1[C@H](C#N)C[C@H]2[C@@H]3CC=C4C[C@@H](O)CC[C@]4(C)[C@H]3CC[C@@]21C
[2]
  outcome: inactive
[3]
  outcome: inactive

## CCO[Si](C)(OCC)OCC
[2]
  outcome: inactive
[3]
  outcome: inactive

## CC(C)(c1cc(Br)c(OCCO)c(Br)c1)c1cc(Br)c(OCCO)c(Br)c1
[7]
  outcome: inactive

## CNC(=S)NN
[2]
  outcome: inactive

## NC(=O)c1ccccc1O
[2]
  outcome: inactive
[3]
  outcome: inactive

## Cc1ccc(C(C)c2ccc(C)c(C)c2)cc1C
[2]
  AC50: 83.6 µM (active)
[3]
  AC50: 68.1 µM (active)

## CN(C)c1ccc(N=Nc2ccccc2C(=O)O)cc1
[2]
  outcome: inactive
[3]
  outcome: inactive

## Cc1ccc(C(C)(C)C)cc1
[5]
  outcome: inactive

## O=C(Nc1ccccc1SSc1ccccc1NC(=O)c1ccccc1)c1ccccc1
[6]
  AC50: 11.3 µM (active)

## CCOC(=O)Cc1cccc2ccccc12
[2]
  outcome: inactive
[3]
  outcome: inactive

## CCCCCCCC/C=C\CCCCCCCC(=O)OCCO
[2]
  outcome: inactive
[3]
  outcome: inactive
[4]
  outcome: inactive
[5]
  AC50: 12.5 µM (active)

## c1ccc2c(c1)ccc1cc3c(ccc4ccccc43)cc12
[6]
  outcome: inactive

## CCCCC/C=C\C/C=C\CCCCCCCC(=O)OC
[2]
  outcome: inactive
[3]
  outcome: inactive
[5]
  outcome: inactive

## O=S(=O)(O)c1ccccc1C=Cc1ccc(-c2ccc(C=Cc3ccccc3S(=O)(=O)O)cc2)cc1
[2]
  outcome: inactive
[3]
  AC50: 65.5 µM (active)
[8]
  AC50: 12.1 µM (active)
[6]
  AC50: 3.61 µM (active)

## CC=C1CC2C=CC1C2 (stereo unspecified)
[2]
  outcome: inactive
[3]
  outcome: inactive

## CCCCC(CC)CCC(CC(C)C)OS(=O)(=O)O (stereo unspecified)
[2]
  outcome: inactive
[4]
  outcome: inactive

## OCCCS
PGR (gene 5241)
  outcome: inactive

## CN(C)c1ccc(C(=N)c2ccc(N(C)C)cc2)cc1
[2]
  AC50: 18.4 µM (active)
[3]
  outcome: inactive
[8]
  AC50: 14.1 µM (active)

## CCN(CCC#N)c1ccc(N=Nc2c(Cl)cc([N+](=O)[O-])cc2Cl)cc1
[4]
  AC50: 6.24 µM (active)
[6]
  AC50: 25 µM (active)

## COC(=O)c1c(C)cc(O)c(C)c1O
[2]
  AC50: 61.8 µM (active)
[3]
  AC50: 55.5 µM (active)

## CCCCCCCC[N+](C)(CCCCCCCC)CCCCCCCC
[5]
  AC50: 6.9 µM (active)
[8]
  AC50: 4.37 µM (active)
[6]
  outcome: inactive

## CCCCCCCCCCCCCOP(=O)(O)O
[2]
  outcome: inactive
[3]
  outcome: inactive
[4]
  outcome: inactive
[5]
  outcome: inactive
[6]
  AC50: 10.4 µM (active)

## O=C(O)CCCC[C@@H]1SC[C@@H]2NC(=O)N[C@@H]21
[2]
  outcome: inactive
[3]
  outcome: inactive

## O=C(c1ccccc1)C1CCC1
[2]
  outcome: inactive
[3]
  outcome: inactive

## CCCCCCCCO[C@@H]1O[C@H](CO)[C@@H](O)[C@H](O)[C@H]1O
[2]
  outcome: inactive
[3]
  outcome: inactive

## O=S1(=O)OC(c2ccc(O)cc2)(c2ccc(O)cc2)c2ccccc21
[2]
  outcome: inactive
[3]
  outcome: inactive
[9]
  AC50: 11 µM (active)

## CC(C)(C)c1n[nH]c(=O)n(N)c1=O
PGR (gene 5241)
  AC50: 0.131 µM (active)

## CCCCCCCCCCCCCCCC[N+](C)(C)CC
[6]
  AC50: 2.81 µM (active)

## CCCCCCCC/C=C\CCCCCCCC(=O)O
[3]
  outcome: inactive
[5]
  AC50: 8.82 µM (active)

## O=C(C=Cc1ccccc1)OCc1ccccc1
[2]
  outcome: inactive
[3]
  outcome: inactive

## CC/C=C\C/C=C\C/C=C\CCCCCCCC(=O)O
[2]
  outcome: inactive
[3]
  outcome: inactive
[5]
  outcome: inactive
[9]
  outcome: inactive

## CC(C)(C)c1ccc(N)cc1
[2]
  outcome: inactive
[3]
  outcome: inactive

## Cc1cc(C)c(C)cc1C
[5]
  outcome: inactive

## Cn1c([N+](=O)[O-])cnc1COC(N)=O
[2]
  outcome: inactive
[3]
  outcome: inactive

## CO[Si](CCC1CCC2OC2C1)(OC)OC (stereo unspecified)
PGR (gene 5241)
  outcome: inactive

## O=C1CCCC1
[2]
  outcome: inactive
[3]
  outcome: inactive
[6]
  outcome: inactive

## Cc1ccc(N/N=c2\c(=O)cc/c(=N/Nc3ccc(S(=O)(=O)O)cc3)c2=O)c(C)c1
[2]
  outcome: inactive
[3]
  outcome: inactive
[9]
  AC50: 18.6 µM (active)

## C=CC(=O)NC(C)(C)CS(=O)(=O)O
[2]
  outcome: inactive
[3]
  outcome: inactive
